The assay deals with T1, GST-Nv-NF-kB (Ser allele) (Nematostella vectensis, UniProt A7UNT2 2-411).
T1 sequence: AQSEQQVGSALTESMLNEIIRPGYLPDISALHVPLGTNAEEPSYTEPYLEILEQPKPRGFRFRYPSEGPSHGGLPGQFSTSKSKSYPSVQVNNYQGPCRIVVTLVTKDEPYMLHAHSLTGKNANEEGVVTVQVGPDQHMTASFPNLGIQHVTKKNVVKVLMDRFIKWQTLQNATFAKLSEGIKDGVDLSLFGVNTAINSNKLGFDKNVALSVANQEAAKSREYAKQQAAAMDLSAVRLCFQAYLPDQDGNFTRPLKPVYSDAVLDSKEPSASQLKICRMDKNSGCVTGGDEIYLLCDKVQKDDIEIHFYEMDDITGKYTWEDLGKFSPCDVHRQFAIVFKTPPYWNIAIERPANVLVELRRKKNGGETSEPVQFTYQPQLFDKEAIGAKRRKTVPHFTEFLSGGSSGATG
The assay is described as follows: protein-binding microarray (PBM); PBM: ~300 nM protein, 6 mM HEPES pH 7.8, 80 mM KCl, 0.5 mM EDTA, 0.5 mM EGTA, 6% glycerol, 35 ng/ul poly-dIdC, 1% milk, 1 h, room temperature; Ap Aiptasia and Nv Nematostella (sea anemones) / Co Capsaspora / Aq Amphimedon (sponge) / Dm Drosophila / Hu human; RHD is the Rel homology domain; high values mean tight binding. The following applies: dsDNA, one strand shown.
On to “CCGATTAACATCAAAAATGCCCCTGATGTTAATCGGGTCTTGATTCGCTTGACGCTGCTG”, for which the binding signal turned out to be 6.13 z-score. To “CCGATTAACATCAAAGAGCCCCCTGATGTTAATCGGGTCTTGATTCGCTTGACGCTGCTG” belongs 3.77 z-score; to “CCGATTAACATCAAAAAACCCCGTGATGTTAATCGGGTCTTGATTCGCTTGACGCTGCTG”, 6.46 z-score.
